Assay outcomes: PubChem BioAssay, National Center for Advancing Translational Sciences (NCATS)
Shown are actives, neighbours in structure and some others; about 19% of the full set was active somewhere.
ELG1 repair inh: qHTS screen for small molecules that inhibit ELG1-dependent DNA repair in human embryonic kidney (HEK293T) cells expressing luciferase-tagged ELG1; HEK293T ELG1-luciferase reporter, luminescence, 16 h; DNA damage induced by 5-fluorouridine; Potency, µM (series often up to 46.1 µM), for inactives: top-dose activity change, negative = inhibition, actives largely listed as inhibitors; 2.3% of 330,000 active; AID 504467, 2011; note: potency is the fitted concentration of half-maximal effect; nearly all actives have a fitted effect of over 55% in size
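5-Fluorouridine DNA damage + compound/DMSO, 2,000 cells/well, 16 h, 37 °C/5% CO2. ONE-Glo, 30 min RT, luminescence. Readout = decrease in reporter signal.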
TDP1 cell noCPT: qHTS for Inhibitors of human tyrosyl-DNA phosphodiesterase 1 (TDP1): qHTS in cells in absence of CPT | 15% of 420,000 active | Potency, µM (titrated, usually from 46.2 µM), inactives show at the highest dose activity change, negative = growth inhibition, hits mostly inhibitors | DT40 Tdp1-/- hTDP1 cells, no CPT, ATP luminescence, 48 h; note: potency is the fitted concentration of half-maximal effect; nearly all actives have a fitted effect of over 55% in size
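Camptothecin absent (DMSO only). Human TDP1-complemented DT40 knockout cells, 400 cells/well, 37 °C for minimum 48 hr; ATP measured via CellTiter-Glo, 30 min dark incubation, luminescence.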
TDP1 inh: qHTS Assay for Inhibitors of Tyrosyl-DNA Phosphodiesterase (TDP1); Tyrosyl-DNA phosphodiesterase 1 (Homo sapiens), Q9NUW8; 0.28% of 350,000 active; recombinant TDP1, AlphaScreen DNA substrate cleavage; Potency, µM (series often up to 130 µM), for the others: at the highest dose activity change, negative = inhibition, most hits filed as inhibitors; note: potency is the fitted concentration of half-maximal effect; nearly all actives have a fitted effect of over 40% in size
Target sequence (Q9NUW8 whole entry, looked up): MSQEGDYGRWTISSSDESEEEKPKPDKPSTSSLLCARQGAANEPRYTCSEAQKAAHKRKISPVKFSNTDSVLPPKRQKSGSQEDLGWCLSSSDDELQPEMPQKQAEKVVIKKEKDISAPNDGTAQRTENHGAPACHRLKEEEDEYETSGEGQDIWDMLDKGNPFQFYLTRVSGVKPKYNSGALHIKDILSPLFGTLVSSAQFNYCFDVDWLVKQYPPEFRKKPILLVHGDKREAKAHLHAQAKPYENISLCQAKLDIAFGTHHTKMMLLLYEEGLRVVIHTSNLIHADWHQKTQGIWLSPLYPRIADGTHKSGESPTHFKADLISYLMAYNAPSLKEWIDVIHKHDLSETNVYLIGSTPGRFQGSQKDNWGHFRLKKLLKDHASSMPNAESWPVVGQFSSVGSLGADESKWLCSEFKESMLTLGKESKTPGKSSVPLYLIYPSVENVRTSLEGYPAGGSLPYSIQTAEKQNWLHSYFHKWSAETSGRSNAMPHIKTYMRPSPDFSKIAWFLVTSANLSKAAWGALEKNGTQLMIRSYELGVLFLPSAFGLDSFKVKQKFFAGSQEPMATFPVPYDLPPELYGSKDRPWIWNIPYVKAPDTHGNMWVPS
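Signal: AlphaScreen proximity between streptavidin donor and anti-FITC acceptor beads on intact substrate. Reaction: Tdp1 1 nM, substrate 15 nM final, 5 min RT after 15 min compound preincubation.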
IL-1B inflam inh: qHTS for Inhibitors of Inflammasome Signaling: IL-1-beta AlphaLISA Primary Screen | THP-1 LPS/ATP IL-1B secretion, AlphaLISA, 16 h; hits give low values | activity change, % at 57.5 µM | 4.7% of 360,000 active | AID 743279, 2014; in the data active = activity change below about -50%; inconclusive = mostly about -30% to -49%
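Secreted IL-1B measured by AlphaLISA bead assay after 16 h compound exposure of THP-1 cells; compounds (final up to 57.5 uM) added 1 h before LPS (250 ng/mL) and ATP (1.25 mM) stimulation; lower signal means less secretion.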
DT40 TDP1 CPT: qHTS for Inhibitors of human tyrosyl-DNA phosphodiesterase 1 (TDP1): qHTS in cells in presence of CPT | chicken DT40 Tdp1-/-;hTDP1 cells + 20 nM CPT, ATP luminescence, 48 h | Potency, µM (series often up to 46.2 µM), without a hit: at the highest dose activity change, negative = growth inhibition, hits mostly inhibitors | 12% of 420,000 active | AID 686979, 2013; note: potency is the fitted concentration of half-maximal effect; nearly all actives have a fitted effect of over 55% in size
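Chicken DT40 Tdp1-/- cells complemented with human TDP1, 400 cells/well, exposed to compounds plus 20 nM camptothecin for at least 48 h at 37 C; viability read as ATP content by CellTiter-Glo luminescence.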
Giardia kill: Small Molecules that selectively kill Giardia lamblia: qHTS | Giardia lamblia trophozoite viability | activity change, % at 7.66 µM, hits read low | 0.15% of 340,000 active; in the data active = activity change below about -80%; inconclusive = between about -30% and that limit;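 note: parasites exposed to compound for two days anaerobically before the ATP read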
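Each well holds 100 Giardia trophozoites and compound. After two days (48 hrs) at 37 deg C in anaerobic conditions, ATP is quantified by luminescence.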
Active calls of the source: *; ? = inconclusive; · = no result shown; [ ] = dose if it differs, or a comment. Unless noted, calls come from the whole dose curve; as a rule, active = well fitted curve in the direction sought with a large enough effect; inconclusive = small, poorly fitted or top-dose-only effect, or another doubt; inactive = no such curve, though single readings can be large; an effect the other way counts as inactive or inconclusive. % is set by controls: 0 for no effect and ±100 for the full control effect.

SMILES	ELG1 repair inh	TDP1 cell noCPT	TDP1 inh	IL-1B inflam inh	DT40 TDP1 CPT	Giardia kill
Clc1ccc(-c2nnc3sc(-c4ccc(Br)o4)nn23)c(Cl)c1	9%	?	5%	5	-24%	34
COc1ccc(-c2cc(C(F)(F)F)nc(NCCc3ccccc3)n2)cc1	·	26µM*	-15%	·	23µM*	·
CCc1ccccc1NC(=O)Nc1ccc2snnc2c1	·	21µM*	-8%	·	18µM*	·
COc1ccc(Br)cc1CN(C)C(C)C(=O)Nc1cc([N+](=O)[O-])ccc1OC (stereo not given)	?	23µM*	3%	33	?	6
Cc1ccc2[nH]c(=O)c(CN(CCO)Cc3nnnn3Cc3ccco3)cc2c1	·	?	2%	·	-29%	-6
CCc1cccc(CC)c1NC(=O)Cn1nnc2sc3c(c2c1=O)CCCC3	·	8.2µM*	-1%	·	?	·
Cc1ccc(NC(=O)CN2C(=O)COc3ccc(S(=O)(=O)N4CCCCC4)cc32)cc1N(C)C	·	21µM*	-3%	·	23µM*	·
O=C(Cn1c(=O)oc2cc(S(=O)(=O)N3CCCCCC3)ccc21)Nc1ccc(F)cc1F	·	?	3%	·	?	·
CCOc1ccc(NC(=O)c2c(NCc3ccc(C)o3)sc3c2CCC(C)C3)cc1 (stereo not given)	·	?	9%	·	?	·
O=C(NCC[C@H]1CC[C@@H](NC(=O)C2CCOCC2)[C@@H](CO)O1)Nc1ccc(Cl)cc1	·	-2%	·	5	9%	·
CCc1noc(C)c1C(=O)Nc1ccc(S(=O)(=O)N2CCC(C)CC2)cc1	-23%	?	-4%[0.505 µM]	?	?	2
N#CCCN(C(=O)COC(=O)C1=NNC(=O)CC1)c1ccccc1	6%	-11%	1%	36	4%	-8
CCOc1ccc(S(=O)(=O)N2CCC(C(=O)N3CCN(c4ccccc4F)CC3)CC2)cc1C	?	29µM*	-4%	-28	23µM*	-2
COc1ccc(OC)c(NC(=O)Nc2nc(C(C)N)cs2)c1 (stereo not given)	·	?	·	-69*	-29%	·
Cc1ccc(-n2cc(CNCCCn3cccn3)c(-c3cccc(C)c3)n2)cc1	-10%	16µM*	·	-99*	13µM*	11
COc1ccccc1Nc1nc(NCCC(C)C)nc(N)c1[N+](=O)[O-]	21µM*	18µM*	1%	6	?	23
CC(=O)Nc1ccc(C(=O)Nc2ccc3c(c2)N(C2CCCC2)C(=O)c2ccccc2S3)cc1	·	16µM*	8%	·	21µM*	·
CCOc1ccccc1CN1CCNC(=O)C1CC(=O)NCc1ccccn1 (stereo not given)	20%	15%	2%	0	-25%	-11
Cc1cnc(-c2nc3ccccc3n2C(C)C(=O)Nc2c(C)cccc2C)cn1 (stereo not given)	·	?	·	6	?	·
CC(C)c1cc(-c2nc(-c3ccc(Br)cc3)no2)n[nH]1	·	?	-3%	·	?	·
CCOc1ccc(C2CC(=O)NC3=C2C(=O)CCC3)cc1 (stereo not given)	?	9%	0%	-16	0%	3
Cc1ccc(-c2cc(C(=O)N3CCN(c4ncccn4)CC3)c3ccccc3n2)cc1	?	16µM*	7%	-17	?	-20
C=Cc1ccc(Cn2c(C(=O)O)c(CNCc3cccs3)c3ccc(C)cc32)cc1	·	?	6%	·	?	·
CC1=CC(=C(C#N)C#N)C=C(C)N1CCC(C)C	7%	10%	2%	-3	?	-6
Cc1ccc(C(=O)Cn2c(C(=O)OCCO)cc3ccccc32)cc1	-22%	?	3%	30	?	-2
SMILES	ELG1 repair inh	TDP1 cell noCPT	TDP1 inh	IL-1B inflam inh	DT40 TDP1 CPT	Giardia kill
CN(C)CCNC(=O)C1Cc2c(-c3ccccc3Oc3ccccc3)ccnc2O1 (stereo not given)	·	18µM*	·	-22	29µM*	·
CCCCOc1cc(NCc2ccccc2)c2ncn(C(C)C)c2c1	1%	21µM*	12%	27	23µM*	-22
COc1cccc(NC(=O)/C(C#N)=C/c2c(C)n(Cc3ccccc3)c3ccccc23)c1	·	?	1%[12.3 µM]	·	?	·
O=S(=O)(NC1=NCCCCC1)c1ccc2ccccc2c1	?	-10%	2%	0	2%	11
COc1ccc(C(N)c2csc(Nc3ccc(C(=O)c4ccccc4)cc3)n2)cc1 (stereo not given)	·	?	·	-28	?	·
COc1cc2c(cc1OC)C(C)N(C(C)=O)CC2 (stereo not given)	?	1%	0%	11	-5%	3
CC(C)C[C@@H](CO)N1CCN(C)CCC1=O	-12%	-10%	·	-2	3%	-2
O=c1cc2nc(-c3ccccc3)nc(SCc3cccc(Br)c3)n2[nH]1	·	9.2µM*	3%	·	?	·
Cc1cc(C)c2sc(N(Cc3cccnc3)C(=O)CCS(=O)(=O)c3ccccc3)nc2c1	·	2.9µM*	-5%	·	4.1µM*	·
Cc1nc(SCc2ccccc2F)c2oc3ccccc3c2n1	?	13µM*	·	-6	3%	25
CCN(C(=O)CSc1nnc(Cn2nnc3ccccc32)o1)c1nc(C)cs1	?	?	0%[56.1 µM]	22	?	5
